# Compound activity as filed in PubChem BioAssay.
# An excerpt weighted towards active compounds, which were near 3.4% of everything screened.
# NPSR antag = blocks cAMP signaling of the human neuropeptide S receptor; Q6W5P4; CHO-NPSR cells, cAMP TR-FRET, antagonist mode; 220,000 compounds, 1% hits; AID 1461; Potency, µM (highest dose often 38.3 µM), for the others: top-dose activity change, negative = inhibition, usual class: inhibitors; further: potency means the concentration at half of the fitted maximal effect; on the % scale 0 is the no-effect control and ±100 the full control effect; nearly all actives have a fitted effect of over 50% in size
# Target sequence (Q6W5P4 whole entry, looked up): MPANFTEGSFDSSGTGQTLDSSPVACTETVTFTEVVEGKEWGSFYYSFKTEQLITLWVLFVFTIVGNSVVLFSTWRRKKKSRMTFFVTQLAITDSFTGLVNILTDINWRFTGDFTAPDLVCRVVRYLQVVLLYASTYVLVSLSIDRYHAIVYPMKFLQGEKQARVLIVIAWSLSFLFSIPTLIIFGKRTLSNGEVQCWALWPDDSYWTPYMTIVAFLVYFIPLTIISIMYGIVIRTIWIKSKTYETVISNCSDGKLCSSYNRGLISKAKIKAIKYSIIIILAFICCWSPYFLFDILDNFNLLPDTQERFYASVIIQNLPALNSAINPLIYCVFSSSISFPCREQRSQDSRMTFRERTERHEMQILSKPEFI
# HTT ATP protect = protects HTT-Q103 PC12 cells, measured by ATP; PC12 HTT-Q103 induced, cytoprotection, ATP luminescence, 40 h; Potency, µM (doses to about 56.4 µM), for inactives: cytoprotection (ATP increase), hits mostly activators; 230,000 compounds, 0.14% hits; further: potency means the concentration at half of the fitted maximal effect; % of control where 0% means no effect; nearly all actives have a fitted effect of over 45% in size
#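 Rat PC12, Q103 Htt exon1-GFP fusion, ecdysone promoter; tebufenozide inducer 100 nM final; compound titration; qHTS, 1500 cells/well; ATPlite luminescent read.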
# IMPase inh = membrane-permeable compound that blocks inositol monophosphatase; inhibition (IP1 accumulation), % at 46.1 µM; AID 901; CHO-M1 cells, IP1 accumulation, HTRF TR-FRET ratio; 120,000 tested, under 10 active; active means well fitted curve in the direction sought with a large enough effect in the signal ratio, not every such curve was filed as active; inconclusive means small, poorly fitted or top-dose-only effect, or a change in a side signal; inactive means no such curve, though single readings can be large or run the other way; the % refers to the signal ratio;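 further: cells stimulated with carbachol in lithium chloride buffer; plate controls were DMSO basal wells for no effect and reference inhibitor wells for full effect; higher means more IMPase inhibition seen as more IP1 and lower FRET ratio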
# Target sequence (P97697 whole entry, looked up): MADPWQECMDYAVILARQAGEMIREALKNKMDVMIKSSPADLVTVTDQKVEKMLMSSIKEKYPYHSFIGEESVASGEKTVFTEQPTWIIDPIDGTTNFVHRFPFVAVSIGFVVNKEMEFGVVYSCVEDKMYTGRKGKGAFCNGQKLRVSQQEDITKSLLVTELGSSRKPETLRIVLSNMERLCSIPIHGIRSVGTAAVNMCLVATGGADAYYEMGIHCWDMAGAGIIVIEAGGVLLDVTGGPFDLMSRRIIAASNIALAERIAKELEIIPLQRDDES
#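 The IP-One HTRF competitive assay in carbachol-stimulated CHO-M1 cells quantifies cellular IP1. Compounds spanned up to 46 uM final, and activity is expressed as AC50 from concentration-response fits of the ratio and donor data.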
# HttQ103 aggreg = inhibitors of mutant huntingtin aggregate formation in PC12 cells; 220,000 compounds, 1.1% hits; Potency, µM (titrated, usually from 46.1 µM), for inactives: at the highest dose activity change, negative = inhibition, actives largely listed as inhibitors; PC12 HttQ103-GFP aggregates, Acumen cytometry, 40 h; AID 1688; further: potency means the concentration at half of the fitted maximal effect; on the % scale 0 is the no-effect control and ±100 the full control effect; nearly all actives have a fitted effect of over 60% in size
#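 Quantitative HTS on tebufenozide-induced (100 nM) PC12 cells stably expressing polyQ103 Huntingtin exon 1–GFP. Reduction of bright GFP aggregates, detected by laser scanning cytometry after lysis, identified actives across the titration.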
# PNC inhibitor = perinucleolar compartment assembly inhibition; PC3M PTB-GFP, PNC prevalence imaging, 16 h; stronger effect = lower value; activity change (PNC), negative = inhibition, % at 10 µM; 140,000 compounds, 3.1% hits; AID 2417;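 active means readout at or below -70, meaning at least 70% loss of cells showing the perinucleolar compartment, a nuclear body marking cancer cells; inconclusive means readout between -30 and a set limit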;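 further: plate controls were DMSO wells for no effect and camptothecin positive control wells for full effect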
#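 Compounds are pinned in duplicate onto adhered PC3M cells stably expressing GFP-tagged PTB and incubated 16 h at 37 C. Cells are then fixed, nuclei stained with Hoechst, and PNC-positive cells counted.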
# IMPase Li cell = membrane-permeable IMPase blocker, potentiated with lithium; Potency, µM (doses to about 59.4 µM), for the others: top-dose activity, negative = IMPase inhibition, usual class: inhibitors; 210,000 compounds, 0.35% hits; CHO-M1 cells, IP1 TR-FRET (IP-One), carbachol + lithium;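 further: IP1 builds up when IMPase is blocked and the TR-FRET signal falls; potency means the concentration at half of the fitted maximal effect; plate controls were basal vehicle for no effect and high inhibitor control for full effect; nearly all actives have a fitted effect of over 50% in size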
#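 CHO-M1, 2000 cells/well, 16–30 h culture; cpd + low Li+, 30 min 37C; lysis with d2-IP1/Eu-anti-IP1 Ab, 10 min RT; TR-FRET 665/620 ratio and 620 channel; AC50 via Hill.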
# * marks the source's active call; other numbers are inactive results; ? = inconclusive; nt = no result given; [ ] = another dose, or the depositor's remark. Unless noted, the call rests on the fitted dose curve; in most records, active means well fitted curve in the direction sought with a large enough effect; inconclusive means small, poorly fitted or top-dose-only effect, or another doubt; inactive means no such curve, though single readings can be large; an effect the other way counts as inactive or inconclusive.
SMILES,NPSR antag,HTT ATP protect,IMPase inh,HttQ103 aggreg,PNC inhibitor,IMPase Li cell
C[N@+]1(CCC(=O)c2ccccc2)CC[C@H]2CC[C@H](C2)C1,nt,-11%[10 µM],nt,nt,nt,-4%
CN(CCO)CCC(=O)NC1(C)CS(=O)(=O)CC1S(=O)(=O)O (stereo not drawn),12%,-4%[10 µM],nt,-17%[9.22 µM],nt,nt
Brc1ccc(-c2nn3c(-c4ccco4)nnc3s2)o1,?,-24%,?,-5%,14,11µM*
O=C(O)C1=C/C(=C(/c2ccccc2)c2cc(C(=O)O)c(O)c3ccccc23)c2ccccc2C1=O,nt,-9%[10 µM],nt,nt,nt,-2%
CC(C)(C)NC(=O)C(=O)NNC(=O)c1cccc(F)c1,6%,?,nt,0.63µM*,nt,-3%
CCCCC/C=C\C/C=C\C/C=C\C/C=C\CCCC(=O)O[C@@H](CO)COCCCCCCCCCCCCCCCC,nt,-17%,nt,nt,nt,32%
OC(CN1CCC(Cc2ccc(F)cc2)CC1)c1ccc(Cl)cc1 (stereo not drawn),?,-68%,?,4%,nt,21%
COc1cccc2c1OC(=O)CC2c1ccc(C)cc1 (stereo not drawn),nt,-118%[96.6 µM],nt,nt,nt,4%
CN(C)S(=O)(=O)c1ccc(-c2csc(N/N=C/c3ccc(O)cc3)n2)cc1,13µM*,-53%[10 µM],nt,-17%[9.22 µM],nt,nt
CC(C)[C@H](NC(=O)OC(C)(C)C)[C@@H](O)CC(=O)OC(C)(C)C,nt,-39%[10 µM],nt,nt,nt,nt
CCCS(=O)(=O)c1nc(S(=O)(=O)c2ccc(C)cc2)c(NCCN2CCOCC2)s1,-2%[46.1 µM],-16%,-3,-10%,-107*,10%[38.3 µM]
CC[C@@H](c1ccccc1)n1c(=O)n2n(c1=O)[C@H]1[C@H](O)[C@H]3O[C@@H]3/C(=N/OCc3ccccc3)[C@@H]1CC2,nt,11%[10 µM],nt,nt,nt,nt
N/N=C1/c2ccccc2N[C@H]1OC(=O)Nc1cccc(Cl)c1,nt,6%[10 µM],nt,nt,nt,-2%
COc1ccc2c(c1)Sc1ccccc1N2,-15%,1%[10 µM],nt,7.9µM*,nt,1%
CN(Cc1cccs1)c1ncnc2sccc12,-13%[46.1 µM],1%[10 µM],2,3.2µM*,15,15%
CCOC(=O)c1ccc(N2C(=O)c3n[nH]c(C)c3C2c2ccc(OC)cc2)cc1 (stereo not drawn),-12%[7.67 µM],-10%[0.074 µM],12,10%,?,-2%[38.3 µM]
COc1ccc(OC)c(Nc2cc(-c3ccccc3)nc(N)n2)c1,?,-113%[10 µM],16,1.3µM*,?,2%[38.3 µM]
COc1ccccc1NC1=CC(=O)CC(c2ccccc2)C1 (stereo not drawn),27%,-64%[10 µM],nt,?,-96*,5%
O=C(Nc1nnc(C(F)(F)F)s1)C1COc2ccccc2O1 (stereo not drawn),-2%[46.1 µM],-23%,0,25µM*,?,13%[38.3 µM]
COC(=O)C(C)N(C(=O)c1cccc(Cl)c1)c1c(C)cccc1C (stereo not drawn),?,13%,7,-25%,-92*,49%[38.3 µM]
Cc1nc(NC(N)=S)sc1C(=O)Nc1ccccc1,-8%[46.1 µM],-64%[10 µM],-7,?,42,-25%[38.3 µM]
O=C(Nc1cccc(S(=O)(=O)N2CCCCC2)c1)c1ccccn1,-35%,-47%,nt,-25%,nt,18%
COc1ccccc1C(=O)Nc1nc2ccc(S(C)(=O)=O)cc2s1,?,-14%,nt,-20%,-8,10µM*
S=C(Nc1ccccn1)c1ccccn1,2µM*,-24%,5,15%,26,16%[38.3 µM]
O=C(C1CCN(S(=O)(=O)c2cccc3nsnc23)CC1)N1CC=C(c2ccccc2)CC1,-21%[46.1 µM],-35%,5,-28%,?,0%[38.3 µM]
SMILES,NPSR antag,HTT ATP protect,IMPase inh,HttQ103 aggreg,PNC inhibitor,IMPase Li cell
COc1ccc(/C=N/NC(=O)CCn2cnc(-c3ccccc3)c2-c2ccccc2)cc1,-12%,-44%[10 µM],nt,?,-108*,7%
Cn1c(/C=C/c2ccc([N+](=O)[O-])o2)nc2ccccc2c1=O,10µM*,-110%,6,10µM*,?,-10%[38.3 µM]
COc1ccccc1C1CC(=O)Oc2cc(C)c(Cl)c(C)c21 (stereo not drawn),nt,?,nt,nt,nt,2%
CC(=O)N(C(C)=O)N1C(=O)C2C3c4ccccc4C(c4ccccc43)C2C1=O (stereo not drawn),-42%,-33%,nt,-12%[9.22 µM],nt,17%
O=C(COc1ccc(F)cc1)NNC(=O)c1cc2ccccc2oc1=O,6%,nt,nt,4%,-88*,-3%
CN(C)c1ccc(/C=C(/C#N)C(=O)NCc2ccccc2)o1,-13%,10%[10 µM],nt,7%,-83*,10%
Fc1cccc(NC(=S)NCc2ccccn2)c1,8%,-7%[10 µM],nt,-9%,-91*,-6%
O=c1c(-c2ccc(Cl)cc2)nc2cnc(N3CCNCC3)nc2n1-c1ccccc1,nt,-40%,nt,nt,nt,8%
S=c1nc(-c2ccccc2)n(Cc2ccco2)c2c1CCCC2,-6%[46.1 µM],-16%,4,22%,25,13µM*
COc1ccc(NC(=O)/C(C#N)=C\c2cc(C)n(-c3ccc4c(c3)OCO4)c2C)cc1,2%,nt,nt,?,-124*,4%
Cc1cccc2sc(NC(=O)c3ccc(NS(=O)(=O)c4cccs4)cc3)nc12,-27%,-21%[10 µM],nt,2%,-84*,-7%
CCCCCN(C(=O)NC(=O)Nc1ccc(C)cc1)S(=O)(=O)c1ccccc1,18%,6%[10 µM],nt,-1%,35,-5%
O=C1CC(Nc2ccccc2)C(=O)N1CCc1ccccc1 (stereo not drawn),13%[46.1 µM],23%,-7,-10%,52,21%[38.3 µM]
COc1ccc(N2C(=O)CC3(CCCC3)CC2=O)cc1,13%,3.2µM*,nt,15%,101,-4%
CCOC(=O)C1=C(c2ccccc2)NC(=O)NC1c1ccc(N(C)C)cc1 (stereo not drawn),-37%[46.1 µM],16%,3,22%,-100*,-19%[38.3 µM]
Cc1csc2ncc(C(=O)NCc3ccco3)c(=O)n12,1%[46.1 µM],-3%[10 µM],1,-5%,-100*,-2%
CCCn1c(NC(=O)c2cccc(C)c2C)nc2ccccc21,-12%[46.1 µM],-57%,13,6.3µM*,7,22%[38.3 µM]
O=C(Nc1ccc(S(=O)(=O)Nc2nccs2)cc1)c1cnc(Cl)c(Cl)c1,-8%,13%[10 µM],nt,-16%[9.22 µM],nt,nt
CCOC(=O)C1=C(C)NC(=O)NC1c1ccoc1 (stereo not drawn),1%[46.1 µM],-6%[10 µM],0,-15%,16,-2%[38.3 µM]
COC(=O)c1[nH]c2ccc(C)cc2c1NC(=O)CN1CCCCC1C (stereo not drawn),nt,-25%[0.074 µM],nt,nt,nt,nt
CSC1=C(C#N)C2(CCCC2)C(C#N)=C(N)N1,-15%[46.1 µM],9%,-1,-19%,23,-3%[38.3 µM]
CC1=NOC(=O)/C1=C\c1ccc(-c2cccc(Cl)c2)o1,?,-93%,3,?,56,10%[38.3 µM]
CC(C)(C)N(NC(=O)OCc1ccccc1)C(=O)c1ccccc1,8%,-1%[10 µM],nt,19%,-80*,-2%
C/C(CCC(=O)OC[C@@H]1O[C@H](C#Cc2ccccc2)C=C[C@@H]1Oc1ccc(C)cc1)=N/O[C@@H](C)CN1CCCCc2nc(C)c(C)cc21,nt,2%[10 µM],nt,nt,nt,nt
